# In PubChem BioAssay:
# Active and inactive are the calls of the source. Unless noted, the rule behind the calls is not given here.
# Experiments:
# [1] = HepG2 liver cancer cell viability effects, profiling panel, resazurin fluorescence, 24 h, PK04 Diversity Set (AID 1172); settings: higher = more signal
# [2] = basal S. cerevisiae growth modulation, no modifier, primary screen, OD600, strain BY4716, 24 h, basal condition (AID 1173); settings: OD600, 24 h, higher = more signal, called active from +8 up or from −8 down
# [3] = MM1S myeloma cell viability, profiling panel, resazurin fluorescence, basal, 24 h, PK04 Diversity Set (AID 1174); settings: higher = more signal, called active from +8 up or from −8 down;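 note: MM1S multiple myeloma cell line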
# [4] = biological target: Dihydroorotate dehydrogenase (quinone), mitochondrial (Plasmodium falciparum (isolate 3D7)) (UniProt Q08210); assay: PfDHODH enzyme inhibitors, primary screen, biochemical, C-terminal His tag, absorbance 600 nm (AID 1175); settings: DCIP absorbance 600 nm, higher = more signal, called active from +8 up or from −8 down;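 note: recombinant parasite enzyme with a five histidine tag at its C terminus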
# [5] = P. aeruginosa biofilm formation inhibitors, primary screen, strain PAO1, LB-PBS medium, absorbance 600 nm (AID 1176); settings: P. aeruginosa PAO1 growth/biofilm, A600, 12 h; higher = more signal
# [6] = S. cerevisiae RM11-1a growth modifiers, primary screen, strain RM11-1a, OD600, basal, 24 h (AID 1177); settings: OD600, 24 h, higher = more signal, called active from +8 up or from −8 down;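 note: cultures grown under basal conditions with no added stressor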
# [7] = E. coli acrAB mutant growth effects, primary screen, E. coli filamentation inducers, strain DRC39, OD650, 24 h (AID 1178); settings: higher = more signal, called active from +8 up or from −8 down;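 note: growth measured as culture turbidity by optical density at 650 nm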
# [8] = E. coli acrAB mutant growth effects, primary screen, E. coli filamentation inducers, strain DRC39, OD650, 48 h (AID 1179);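 note: screen aims at cell division blockers that make cells filament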; settings: E. coli DRC39 delta-acrAB growth, higher = more signal, called active from +8 up or from −8 down
# [9] = RPMI8226 myeloma cell viability, profiling panel, resazurin fluorescence, basal, 24 h, PK04 Diversity Set (AID 1180); settings: higher = more signal;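 note: RPMI8826 multiple myeloma cell line at 5000 cells per well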
# [10] = biological target: E3 ubiquitin-protein ligase XIAP (Homo sapiens) (UniProt P98170); assay: XIAP binders, primary screen, biophysical, small-molecule microarray, fluorescence 635 nm (AID 1181); settings: small-molecule microarray binding, higher = more signal;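 note: score merges 667 nm emission and signal to noise over triplicate slides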
# [11] = system: XIP peptide (Xip251-270) binding; assay: small-molecule binders of XIP peptide, primary screen, biochemical, small-molecule microarray, fluorescence 635/667 nm, 0.1 µg/mL protein (AID 1182); settings: fluorescent protein binding, 635 nm, higher = more signal, called active from +8 up or from −8 down
# XIP peptide (Xip251-270) = assay: small-molecule binders of XIP peptide, primary screen, biochemical, small-molecule microarray, fluorescence 635/667 nm, 0.5 µg/mL protein (AID 1183); settings: small-molecule microarray binding, fluorescence 635 nm; higher = more signal
# [12] = Plasmodium falciparum growth inhibition, primary screen, strain 3D7, DAPI fluorescence, 100 nL (AID 1184);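 note: parasites grown inside human red blood cells in medium with human serum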; settings: P. falciparum 3D7 growth, 3 d, higher = more signal
# [13] = biological target: Homeobox protein Hox-A13 (Mus musculus) (UniProt Q62424); assay: inhibitors of HoxA13-DNA binding, primary screen, biochemical, fluorescence polarization, labeled oligonucleotide (AID 1185); settings: 15 min, higher = more signal, called active from +8 up or from −8 down
# [14] = inhibitors of hydroxyurea-induced Chk1 phosphorylation, primary screen, imaging, HeLa, phospho-Chk1 antibody, percent positive cells (AID 1186); settings: hydroxyurea-induced phospho-Chk1 immunofluorescence imaging, higher = more signal
# [15] = inhibitors of hydroxyurea-induced Chk1 phosphorylation, primary screen, imaging, HeLa, phospho-Chk1 nuclear intensity (AID 1187); settings: hydroxyurea-induced phospho-Chk1 immunofluorescence imaging, higher = more signal
# Sequence of Homeobox protein Hox-A13 (Mus musculus) (Q62424 whole entry, looked up): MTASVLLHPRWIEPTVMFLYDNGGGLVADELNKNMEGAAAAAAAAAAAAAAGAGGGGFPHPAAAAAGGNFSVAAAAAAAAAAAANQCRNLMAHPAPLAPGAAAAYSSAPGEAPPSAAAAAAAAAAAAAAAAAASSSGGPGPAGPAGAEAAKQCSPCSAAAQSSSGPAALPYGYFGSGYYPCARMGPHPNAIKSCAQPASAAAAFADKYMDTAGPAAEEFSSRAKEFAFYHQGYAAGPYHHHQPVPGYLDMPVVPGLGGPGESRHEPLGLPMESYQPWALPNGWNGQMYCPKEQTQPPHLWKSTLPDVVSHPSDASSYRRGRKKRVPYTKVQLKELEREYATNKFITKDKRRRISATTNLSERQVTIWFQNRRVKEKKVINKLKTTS
# Sequence of Dihydroorotate dehydrogenase (quinone), mitochondrial (Plasmodium falciparum (isolate 3D7)) (Q08210 whole entry, looked up): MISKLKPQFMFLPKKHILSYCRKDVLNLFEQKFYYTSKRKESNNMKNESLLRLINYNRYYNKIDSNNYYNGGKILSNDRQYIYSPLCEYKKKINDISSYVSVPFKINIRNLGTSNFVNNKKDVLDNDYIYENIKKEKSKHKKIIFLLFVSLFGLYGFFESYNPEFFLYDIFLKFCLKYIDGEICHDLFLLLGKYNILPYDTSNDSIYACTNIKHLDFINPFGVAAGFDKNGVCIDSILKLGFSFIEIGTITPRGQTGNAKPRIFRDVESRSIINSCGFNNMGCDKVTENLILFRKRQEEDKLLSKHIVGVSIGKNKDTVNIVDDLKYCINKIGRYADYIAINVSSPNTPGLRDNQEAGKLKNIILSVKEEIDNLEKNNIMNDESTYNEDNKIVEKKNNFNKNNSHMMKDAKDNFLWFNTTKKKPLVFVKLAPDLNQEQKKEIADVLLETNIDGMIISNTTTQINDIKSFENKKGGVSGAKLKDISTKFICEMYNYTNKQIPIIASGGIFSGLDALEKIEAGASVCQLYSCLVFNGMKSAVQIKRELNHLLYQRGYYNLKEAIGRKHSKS
# Sequence of E3 ubiquitin-protein ligase XIAP (Homo sapiens) (P98170 whole entry, looked up): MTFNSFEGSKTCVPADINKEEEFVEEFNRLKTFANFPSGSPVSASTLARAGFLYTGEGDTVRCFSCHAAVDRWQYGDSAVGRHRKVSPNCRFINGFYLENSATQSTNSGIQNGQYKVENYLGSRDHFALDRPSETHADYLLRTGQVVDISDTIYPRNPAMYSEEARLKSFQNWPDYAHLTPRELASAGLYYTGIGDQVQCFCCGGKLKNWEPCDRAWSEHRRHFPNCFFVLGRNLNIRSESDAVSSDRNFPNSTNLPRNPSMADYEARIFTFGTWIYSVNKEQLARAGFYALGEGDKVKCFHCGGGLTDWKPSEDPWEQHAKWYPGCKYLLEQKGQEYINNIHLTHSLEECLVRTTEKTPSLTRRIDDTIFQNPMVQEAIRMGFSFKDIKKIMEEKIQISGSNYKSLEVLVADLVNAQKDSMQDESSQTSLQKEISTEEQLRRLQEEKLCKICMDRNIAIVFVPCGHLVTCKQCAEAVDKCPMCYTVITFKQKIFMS
SMILES,z-score [1],z-score [2],z-score [3],composite z-score [4],z-score [5],z-score [6],z-score [7],z-score [8],z-score [9],composite z-score [10],composite z-score [11],composite z-score (XIP peptide (Xip251-270)),z-score [12],z-score [13],z-score [14],z-score [15]
COc1cc(OC)c(C(O)C2C=CC3C(=O)N(c4ccccc4)C(=O)C3N2Nc2ccc(C#N)cc2)cc1Br (stereo not drawn),-0.99,-6.31 (inactive),-0.408 (inactive),1.49 (inactive),0.984 (inactive),-0.759 (inactive),-0.628 (inactive),-0.0118 (inactive),-0.758,-0.0181,3.12 (inactive),0.796,-0.365,-3.36 (inactive),-0.002 (inactive),-0.795 (inactive)
O=c1cccc(-c2ccc(C(F)(F)F)cc2)o1,-0.0559,-9.38 (active),0.0889 (inactive),-0.723 (inactive),0.0767 (inactive),-0.962 (inactive),-0.865 (inactive),-0.325 (inactive),0.263,0.0535,0.338 (inactive),-0.256,1.39,-1.7 (inactive),0.264 (inactive),0.197 (inactive)
COC(=O)[C@]1(CCS(=O)(=O)c2ccccc2)N=C(c2ccc(OCCCO)cc2)O[C@@H]1c1ccccc1CN=[N+]=[N-],-1.71,1.69 (inactive),-4.25 (inactive),1.09 (inactive),1.32 (inactive),1.91 (inactive),0.153 (inactive),-1.14 (inactive),-3.68,-0.0062,0.867 (inactive),0.769,-2.2,-0.936 (inactive),-0.375 (inactive),-0.574 (inactive)
C=CC1c2cc(O)c(OC)cc2CCN1Cc1sc2ccccc2c1Cl (stereo not drawn),-0.62,-18.3 (active),-0.467 (inactive),-1.04 (inactive),-0.227 (inactive),-3.6 (inactive),0.243 (inactive),-0.404 (inactive),-0.802,0.265,0.51 (inactive),0.618,-0.614,-2.71 (inactive),0.326 (inactive),-0.0459 (inactive)
CC[C@@H]1[C@H]2C3C(=O)N(CC)C(=O)C3CC(=O)[C@H]2[C@H](c2ccc(C)cc2)N1S(=O)(=O)c1ccc(C)cc1 (stereo partly drawn),-0.881,0.252 (inactive),-0.25 (inactive),-0.0972 (inactive),-0.144 (inactive),0.561 (inactive),-0.339 (inactive),0.25 (inactive),-0.695,-0.119,0.117 (inactive),0.643,-0.915,-4.84 (inactive),0.2 (inactive),-0.264 (inactive)
CCCCN1CC=CC23O[C@@H]4C=CCOC(=O)[C@@H]4[C@H]2C(=O)N(C(C)CO)[C@@H]3C1=O (stereo partly drawn),-0.0023,0.15 (inactive),-0.536 (inactive),-1.49 (inactive),-0.456 (inactive),-0.938 (inactive),-0.338 (inactive),-0.478 (inactive),-0.784,-0.0525,-0.161 (inactive),-1.06,1,-5.05 (inactive),-0.525 (inactive),-0.392 (inactive)
CC(C)(C)OC(=O)CC[C@]1(C(=O)O)N=C(c2ccc(OCCCO)cc2)O[C@H]1c1ccccc1,1.29,-0.739 (inactive),0.904 (inactive),-14.3 (active),-0.76 (inactive),-0.279 (inactive),0.419 (inactive),1.3 (inactive),1.65,-0.0594,-0.0164 (inactive),0.543,-1.62,-3.48 (inactive),-0.388 (inactive),-0.243 (inactive)
C[C@H]1ON(c2ccc(C(=O)OC(C)(C)C)cc2)[C@@H](c2ccc(O)cc2)[C@@H]1C(=O)N1C(=O)OC[C@@H]1c1ccccc1,-0.319,-0.407 (inactive),-0.263 (inactive),0.314 (inactive),0.294 (inactive),0.759 (inactive),-0.563 (inactive),-0.148 (inactive),-0.782,0.0029,0.0197 (inactive),0.446,-1.47,-4.21 (inactive),0.148 (inactive),0.062 (inactive)
NC(=O)N1C(=O)C2C(C1=O)C1C=C(c3ccc(CO)cc3)C2C(C2CC2)N1Cc1sc2ccccc2c1Cl (stereo not drawn),-0.131,-2.55 (inactive),-1.06 (inactive),-2.67 (inactive),-0.836 (inactive),-0.484 (inactive),0.927 (inactive),0.112 (inactive),-1.23,-0.117,0.703 (inactive),0.726,-2.1,-2.31 (inactive),-0.0244 (inactive),-0.0866 (inactive)
C=C(COC)/C(=C/C[C@@H](OC(=O)c1ccncc1)c1ccc(CO)o1)c1cnc2ccccc2c1,0.7,0.705 (inactive),0.372 (inactive),-7.93 (inactive),0.379 (inactive),1.2 (inactive),0.16 (inactive),0.0648 (inactive),0.235,0.641,0.86 (inactive),0.726,-0.58,-5.9 (inactive),0.496 (inactive),0.671 (inactive)
COC(=O)[C@@]1(Cc2ccc(F)cc2)[C@H]2c3cc(C(=O)N4CCCC4)n(CCF)c3C[C@H]2CN1C(=O)c1ccccc1,-0.282,-0.273 (inactive),-0.547 (inactive),-0.41 (inactive),0.84 (inactive),0.24 (inactive),-0.239 (inactive),-0.311 (inactive),-0.185,-0.233,2.43 (inactive),-0.352,-0.815,-4.62 (inactive),-0.323 (inactive),-0.593 (inactive)
C=C(COC)/C(=C/C[C@@H](OC(=O)c1ccncc1)c1ccc(OCCO)cc1)c1cnc2ccccc2c1,0.564,-1.17 (inactive),0.354 (inactive),-6.09 (inactive),-0.0221 (inactive),-0.0819 (inactive),0.595 (inactive),0.436 (inactive),0.621,0.0566,0.39 (inactive),0.595,-2.93,-5.37 (inactive),-0.0998 (inactive),0.349 (inactive)
CCCNC(=O)[C@@]1(c2ccc([N+](=O)[O-])cc2)CC(=O)N(C2CCCCC2)[C@@H]1c1ccc(CO)cc1I,-0.455,0.641 (inactive),-0.606 (inactive),0.478 (inactive),0.429 (inactive),-0.327 (inactive),0.549 (inactive),-0.303 (inactive),-1.18,0.134,0.423 (inactive),0.845,-1.66,-5.34 (inactive),-0.0439 (inactive),0.329 (inactive)
COC(=O)[C@@]1(Cc2ccc(OC)cc2)[C@H]2c3cc(C(=O)N(C)C)n(Cc4ccccc4)c3C[C@H]2CN1C(=O)c1ccccc1,2.31,-0.373 (inactive),-1.15 (inactive),0.171 (inactive),0.756 (inactive),0.692 (inactive),0.111 (inactive),0.892 (inactive),-1.66,0.0791,0.0961 (inactive),-0.248,-0.921,-0.853 (inactive),-0.342 (inactive),-0.687 (inactive)
Cc1ccc(S[C@]2(C(=O)NC3CC3)CC(=O)N(Cc3ccccc3Cl)[C@@H]2c2ccc(CO)cc2I)cc1,-0.451,-4.44 (inactive),-3.72 (inactive),-2.13 (inactive),0.348 (inactive),-0.526 (inactive),0.17 (inactive),0.932 (inactive),-1.61,-0.0118,0.98 (inactive),0.824,0.287,-1.54 (inactive),0.159 (inactive),0.858 (inactive)
CC(=O)n1cc(C(O)C2C=CC3C(=O)N(Cc4ccccc4)C(=O)C3N2n2cnnc2)c2ccccc21 (stereo not drawn),-0.227,0.319 (inactive),-0.929 (inactive),-0.351 (inactive),-0.514 (inactive),-0.371 (inactive),-1.34 (inactive),-1.4 (inactive),-1.27,0.764,0.097 (inactive),0.008,-0.15,-3.16 (inactive),1.19 (inactive),0.239 (inactive)
CN(C)C(=O)[C@]1(CCC(=O)OC(C)(C)C)N=C(c2ccc(OCCCO)cc2)O[C@@H]1c1ccccc1,-0.0109,-0.0261 (inactive),0.352 (inactive),-0.19 (inactive),0.248 (inactive),0.0653 (inactive),0.0325 (inactive),-0.384 (inactive),0.448,-0.0773,0.454 (inactive),0.116,0.201,-5.58 (inactive),-0.0091 (inactive),0.277 (inactive)
C=CCOC(=O)[C@H]1[C@@H]2C(=O)O[C@@H](c3ccccc3)[C@@H](c3ccccc3)N2[C@@H](c2ccc(OCCOC(=O)[C@H]3C[C@H]4C(=O)N[C@@H](Cc5ccccc5)C(=O)N4[C@H]3c3ccc(O)cc3)cc2)[C@]12C(=O)Nc1ccc(I)cc12,-0.16,1.82 (inactive),-0.417 (inactive),-1.16 (inactive),4.1 (inactive),1.66 (inactive),-0.359 (inactive),-0.293 (inactive),0.194,0.0981,0.451 (inactive),0.768,-1.62,1.21 (inactive),-0.688 (inactive),-0.476 (inactive)
